Assay [1] is described as follows: TAMU_PeakParms_SingleDonor1434_Asystole: Texas A&M University (TAMU) 1.5-hr Human Induced Pluripotent Stem Cell (iPSC)-derived Cardiomyocytes Calcium (Ca+2) Flux Assay for Cardiotoxicity: Asystole (quiescence of beating) (AID 2284328). Summed up:
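Human iPSC-derived cardiomyocytes (donor 1434) were exposed to 0.2, 1, 10 and 100 uM compound in 0.5% DMSO for 90 min at 37C. Ca2+-dye fluorescence gave average peak frequency; POD is EC95, a 95% beat-rate drop versus DMSO.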

Assay [2] relates to Brachyury (BRA) Protein Expression, Deisenroth Lab, TBXT (gene 6862). The assay is described as follows: CCTE_Deisenroth_DEVTOX-GLR_legacy_Bra: (Legacy) CCTE's DevTox GLR-Endo Assay Evaluation of Brachyury (BRA) Protein Expression, Deisenroth Lab (AID 2284329; active = hit-call score of the fitted dose curve at least 0.9, where 1 is the maximum; inactive = score below 0.9). Summed up:
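High-content imaging of fixed RUES2-GLR cells after a 48-hour differentiation with two compound exposures yields percent cells whose Bra signal exceeds pluripotent control median by 5x BMAD; values are baseline-corrected to DMSO.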

Assay [3] in a line: CCTE_Deisenroth_DEVTOX-GLR_legacy_CellCount: (Legacy) Viability Assessment in CCTE's DevTox GLR-Endo Assay, Deisenroth Lab (AID 2284331; active = hit-call score of the fitted dose curve at least 0.9, where 1 is the maximum; inactive = score below 0.9). Conditions: actives raise or lower the signal. The procedure, abridged:
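Viability is taken from imaged nuclei counts in fixed RUES2-GLR cultures after 48 h of differentiation under two 24 h-spaced chemical exposures, 10 concentrations from 1 nM to 200 uM, gain or loss versus DMSO baseline.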

In assay [4] the test system is SRY-box transcription factor 17 (SOX17) Protein Expression, Deisenroth Lab, SOX17 (gene 64321). The assay is described as follows: CCTE_Deisenroth_DEVTOX-GLR_legacy_Sox17: (Legacy) CCTE's DevTox GLR-Endo Assay Evaluation of SRY-box transcription factor 17 (SOX17) Protein Expression, Deisenroth Lab (AID 2284341; active = hit-call score of the fitted dose curve at least 0.9, where 1 is the maximum; inactive = score below 0.9). Conditions: actives raise or lower the signal. Summed up:
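Endoderm-differentiation readout in RUES2-GLR human pluripotent cells at 48 h, concentrations spanning 1 nM - 200 uM. Sox17-positive cells divided by total cell count; gain or loss relative to DMSO solvent control, n=4 experimental replicates.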

For assay [5], the system named is SERPINA7 (gene 6906). The experiment in a line: CCTE_GLTED_hTBG: CCTE's human Thyroxine-binding Globulin (TBG) Inhibition Assay, Great Lakes Toxicology and Ecology Division (GLTED) Lab (AID 2284343).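 Also: active chemicals lower fluorescence versus DMSO baseline by displacing probe.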 The procedure, abridged: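 Human thyroxine-binding globulin was exposed to each chemical for 2 hours, during which the ANSA probe could be displaced. Fluorescence was then measured at 380/475 nm, and loss of signal was analysed relative to DMSO.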

In assay [6] the test system is SRY-box transcription factor 2 (SOX2) Protein Expression, Deisenroth Lab, SOX2 (gene 6657). The experiment in a line: CCTE_Deisenroth_DEVTOX-GLR_legacy_Sox2: (Legacy) CCTE's DevTox GLR-Endo Assay Evaluation of SRY-box transcription factor 2 (SOX2) Protein Expression, Deisenroth Lab (AID 2284346; active = hit-call score of the fitted dose curve at least 0.9, where 1 is the maximum; inactive = score below 0.9). Summed up:
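Two exposures, 24 h apart, during 48 h defined-media differentiation of seeded RUES2-GLR cells; nuclei-stained cells imaged. Sox2 positivity called at 5x BMAD above endoderm control median, DMSO median subtracted.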

Assay [7] is described as follows: CCTE_Deisenroth_5AR_NBTE_donor: CCTE's 5alpha-reductase NanoBRET Target Engagement Assay […], Deisenroth Lab (AID 2284319; active = hit-call score of the fitted dose curve at least 0.9, where 1 is the maximum; inactive = score below 0.9). To be noted: actives raise or lower the signal. Summed up:
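SRD5A2-NanoLuc, HEK293T, 20 h expression. Chemical 10 nM - 29.9 uM, 8 conc, duplicate; 3 h preincubation + 2 h testosterone tracer. Nano-Glo substrate plus extracellular NanoLuc inhibitor; donor lum 460 nm. DMSO baseline, bidirectional fit.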

Assay [8] has as its system SRD5A2 (gene 6716). The experiment in a line: CCTE_Deisenroth_5AR_NBTE_ratio: CCTE's 5alpha-reductase NanoBRET Target Engagement Assay - Ratio, Deisenroth Lab (AID 2284322; active = hit-call score of the fitted dose curve at least 0.9, where 1 is the maximum; inactive = score below 0.9). To be noted: actives raise or lower the signal. The procedure, abridged: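 HEK293T cells transiently expressing an SRD5A2-NanoLuc fusion (20 h post-transfection) were exposed to test chemical (10 nM - 29.9 uM, 8 points) for 3 h, then testosterone tracer for a further 2 h. Acceptor/donor BRET ratio was fitted bidirectionally against DMSO baseline.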
On the technique in general: In BRET a luciferase serves as donor, and the signal depends on an acceptor being close.

The nature of assay [9]: CCTE_Mundy_HCI_iCellGluta_NOG_NeuriteLength: CCTE's Neurite Outgrowth Assay in iCellGluta cells for Neurite Length, Mundy Lab (AID 2284318). Summed up: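 Automated high-content imaging of betaIII-tubulin (Alexa Fluor-488) and Hoechst-stained cells gave neurite length, normalized to the DMSO baseline.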
Assay [10] in a line: IUF_NPC1_cytotoxicity_72hr: Cytotoxicity Assessment at 72 hours in the Leibniz Research Institute for Environmental Medicine (IUF) Neural Progenitor Cell Proliferation Assay (NPC1) (AID 2284332).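 Also: rising LDH signal means more cytotoxicity.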 Summed up: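 Membrane-integrity loss is scored from LDH released into the medium, detected as resorufin fluorescence, with activity fitted upward relative to baseline. Test material stays on human fetal-derived progenitor spheres for 72 h.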

The nature of assay [11]: CCTE_Mundy_HCI_iCellGluta_NOG_NeuronCount: CCTE's Neurite Outgrowth Assay in iCellGluta cells for Neuron Count, Mundy Lab (AID 2284340).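 Also: cells fixed about 48 h after compound addition.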 The procedure, abridged: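 Neuron count read by automated high-content imaging of Hoechst 33342 and betaIII-tubulin/Alexa Fluor-488 labelling in human iPSC glutamatergic neurons. Activity fitted relative to DMSO.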
Assay [12] can be described thus: CCTE_Mundy_HCI_iCellGluta_NOG_NeuriteCount: CCTE's Neurite Outgrowth Assay in iCellGluta cells for Neurite Count, Mundy Lab (AID 2284342).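 Also: chemical exposure about 48 hours starting 2 hours after plating.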
For assay [13], the system named is IYD (gene 389434). The assay is described as follows: CCTE_GLTED_hIYD: CCTE's human Iodotyrosine Deiodinase (xIYD) Inhibition Assay, Great Lakes Toxicology and Ecology Division (GLTED) Lab (AID 2284317).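 Also: cell-free human IYD enzyme made in baculovirus insect cells; iodide freed from monoiodotyrosine measured by cerium arsenite color change at 420 nm.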 The procedure, abridged: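 Deiodination of MIT by insect-cell-produced human IYD is measured after a 3 h incubation with test chemical. Free iodide passes through a Dowex column and accelerates Sandell-Kolthoff Ce4+ reduction, read at 420 nm; run in triplicate.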

A short description of assay [14]: VALA_MIGHUV1_ScratchOnly_WoundArea: VALA Sciences human Umbilical Vein Endothelial Cell Migration (MIGHUV) Assay, Area of Scratch Wound Inhibited Recovery (AID 2284336). The procedure, abridged: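 Wound area remaining after 24 h recovery imaged by Hoechst nuclear fluorescence in scratched HUVEC cultures, chemicals added within 30 min of scratching across a 6-point series. Gain of signal fitted against 0.1% DMSO; cytochalasin D positive control.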

SMILES strings stand for the structures. Records with an inconclusive call do not appear. Calls of active or inactive are those of the source. The calls were made as follows, unless noted: active = hit-call score of the fitted dose curve at least 0.9, where 1 is the maximum; inconclusive = response in the unintended direction; inactive = score below 0.9.

A word on the AC50: it is the concentration giving half of the maximal activity seen. Regarding `CC/C(=C(/CC)c1ccc(O)cc1)c1ccc(O)cc1`, the result in assay [1] was inactive. In addition, the AC50 in assay [2] was 1.3 µM (active); in assay [3], 1.54 µM (active); in assay [4], 1.24 µM (active); in assay [5], 1.87 µM (active); in [6], 2.43 µM (active).

On to `NCc1cccc(C2CCN(C(=O)c3ccc(C#Cc4ccccc4F)o3)CC2)c1`, for which the outcome in assay [7] and in [8] was inactive.

With `O=C1O[C@H]([C@@H](O)CO)C(O)=C1O`, the result in assay [9], in [10], in assay [11] and in assay [12] was inactive.

In the case of `NC(=O)c1nc(-c2cccc(-c3cc(F)ccc3OCC(F)(F)C(F)(F)F)c2)n[nH]1`, the AC50 in [5] was 3.35 µM (active).

For `CCCCCCCCCCCC[N+](C)(C)C`, the outcome in assay [13] was inactive.

On to `O=C(Nc1ccc(Cl)cc1)Nc1ccc(Cl)c(Cl)c1`, for which the compound was classed as inactive in assay [14].

On to `Cc1oc2c(NC(=O)c3c(Cl)cccc3Cl)cccc2c1C(C)(C)O`, for which the outcome in [13] was inactive. In assay [5], the AC50 was 13.6 µM (active).

For the compound `OCCO`, the compound was classed as inactive in assay [2], in [3], in assay [4] and in [6].

For `Clc1cc(Cl)c2c(c1)N=C1CCCCCN1C2`, in [13], the call was inactive.

With `CCCCCCCCOc1ccc(C(=O)c2ccccc2)c(O)c1`, the AC50 in assay [5] is 39.1 µM (active).
